Source: PubChem BioAssay (NCATS)
Inconclusive results are not listed. The source made the active and inactive calls. Unless noted, calls follow the shape of the dose curve; as a rule, active = well fitted curve in the direction sought with a large enough effect; inconclusive = small, poorly fitted or top-dose-only effect, or another doubt; inactive = no such curve, though single readings can be large; an effect the other way counts as inactive or inconclusive.

Experiments:
[1] = NFAT Signaling Pathway (AID 444; active = well fitted curve in either direction with a large enough effect, not every such curve was filed as active;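 also: carbachol stimulus at about its EC50 of 1 µM final; % is scaled to controls: 0 for no effect and ±100 for the full control effect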); settings: Jurkat NFAT-bla M1, carbachol, beta-lactamase ratio, 5 h
Outline: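 Read-out: CCF4 FRET ratio (460 nm/530 nm) after 1 h RT dye loading, used for %activity and AC50 from titration series. Cells: Jurkat NFAT-β-lactamase/M1 line, treated with compound plus 1 uM carbachol for 5 h, 37 °C.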

[2] = UWB1.289 Cancer Cell Toxicity qHTS against the NCATS CANVASS Library (AID 1347347); settings: UWB1.289 viability, CellTiter-Glo luminescence, 72 h; series mostly up to 38.3 µM; also: nearly all actives have a fitted effect of over 60% in size; also: potency is read from the fitted curve at half-maximal effect
Outline: (§1)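 1000 cells/well; 4 h settle; 11-pnt titration; 72 h, 37 degrees C, 5% CO2; CellTiter-Glo, 15min RT; luminescence read.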

[3] = SW1088 Cancer Cell Toxicity qHTS against the NCATS CANVASS Library (AID 1347350); settings: SW1088 viability, CellTiter-Glo luminescence, 72 h; series mostly up to 38.3 µM; also: nearly all actives have a fitted effect of over 75% in size; also: potency is read from the fitted curve at half-maximal effect
Outline: as §1

[4] = U-118MG Cancer Cell Toxicity qHTS against the NCATS CANVASS Library (AID 1347351); settings: U-118MG viability, CellTiter-Glo luminescence, 72 h; series mostly up to 38.3 µM; also: potency is read from the fitted curve at half-maximal effect
Outline: as §1

[5] = A2780 Cisplatin Sensitive Ovarian Cancer Cell Toxicity qHTS against the NCATS CANVASS Library (AID 1347353); settings: A2780 ovarian cancer viability, ATPLite luminescence, 72 h; series mostly up to 46.1 µM; also: nearly all actives have a fitted effect of over 60% in size; also: potency is read from the fitted curve at half-maximal effect
Outline: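 Seventy-two-hour exposure of cisplatin-sensitive A2780 ovarian cells to an 11-concentration qHTS series; cytotoxicity is inferred from loss of ATPLite luminescence. Bortezomib titration served as positive control.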

[6] = HEK293 18hr Apoptosis Induction qHTS against the NCATS CANVASS Library (AID 1347357); settings: HEK293 caspase-3/7 Caspase-Glo luminescence; series mostly up to 46.1 µM; also: 0% is about no effect
Outline: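 Caspase-Glo 3/7 luminescence (15 min, room temperature) measured apoptosis after an 18-hour, 37 degrees C exposure of HEK293 cells (500 cells/well) to compounds in 11 points.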

[7] = HPAF-II 12hr Apoptosis Induction qHTS against the NCATS CANVASS Library (AID 1347358); settings: HPAF-II caspase-3/7 Caspase-Glo luminescence; series mostly up to 46.1 µM; also: 0% is about no effect
Outline: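 Apoptosis in HPAF-II pancreatic cancer cells is scored as caspase 3/7 luminescence following a 12-hour exposure to an 11-point compound series.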

[8] = KB-3-1 Cancer Cell Toxicity qHTS against the NCATS CANVASS Library (AID 1347366); settings: KB-3-1 viability, CellTiter-Glo luminescence, 72 h; series mostly up to 46.1 µM; also: nearly all actives have a fitted effect of over 75% in size; also: potency is read from the fitted curve at half-maximal effect
Outline: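 CellTiter-Glo luminescence measured viability after 72 h at 37C. KB-3-1 cells were seeded at 500 per well in DMEM/10% FBS.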

[9] = MCF7 Cancer Cell Toxicity qHTS against the NCATS CANVASS Library (AID 1347369); settings: MCF7 viability, ATP luminescence (CellTiter-Glo), 72 h; series mostly up to 46 µM
Outline: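 Cytotoxicity was measured as CellTiterGlo luminescence (ATP) after 72 h at 37 °C. The cells were MCF7 at 500 per well, with an 11-point compound concentration series.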

[10] = target: Nuclear receptor subfamily 1 group I member 3 (Homo sapiens) (UniProt Q14994); assay: qHTS for Constitutive Androstane Receptor (CAR) Antagonist screened against the NCATS CANVASS Library (AID 1347372); settings: HepG2-hCAR-CYP2B6 luciferase, CITCO-stimulated antagonist mode; series mostly up to 46.1 µM; also: potency is read from the fitted curve at half-maximal effect;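 as to activity change, negative = inhibition: cells stimulated with 50 nM CITCO agonist so inhibition reflects antagonism; luciferase from CYP2B6 promoter reporter driven by hCAR in HepG2 cells; % is scaled to controls: 0 for no effect and ±100 for the full control effect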
Outline: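 HepG2-CYP2B6-hCAR double-stable cells plated, 4hr attach; cpd pin-transferred; CITCO 50 nM final; 24hr 37C/5% CO2; CellTiter-Fluor 1hr (fluorescence), then ONE-Glo luminescence.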

[11] = target: Nuclear receptor subfamily 1 group I member 3 (Homo sapiens) (UniProt Q14994); assay: qHTS for Constitutive Androstane Receptor (CAR) Agonist screened against the NCATS CANVASS Library (AID 1347373); settings: HepG2-hCAR-CYP2B6 luciferase reporter, ONE-Glo luminescence; series mostly up to 46.1 µM;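 also: every well also contained 1.5 µM PK11195 alongside the test compound; 0% is about no effect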
Outline: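 CAR agonism is scored as CYP2B6-promoter luciferase induction in a double-stable transfected HepG2 line, where 1.5uM PK11195 is included in each well. Compounds were tested over a 24hr exposure.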

[12] = qHTS for H2AX Agonists against the NCATS CANVASS Library (AID 1347378); settings: CHO-K1 H2AX phosphorylation, HTRF TR-FRET, 3 h; series mostly up to 76.9 µM; also: 0% is about no effect
Outline: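 Phospho-H2AX (S139) in CHO-K1 lysates measured by HTRF, reported as 665/615 nm emission ratio after 24 hr antibody incubation at room temperature. Cells were first treated with a compound series for 3 hr at 37C (0.76% DMSO final).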

[13] = Inflammasome Signaling qHTS Counterscreen: IL-1-beta AlphaLISA counterscreen against the NCATS CANVASS Library (AID 1347381); settings: Purified IL-1beta AlphaLISA signal interference counterscreen; series mostly up to 57.5 µM;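 also: cell-free check with purified IL-1β in medium and no THP-1 cells; 0% is about no effect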
Outline: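 To flag interference with the AlphaLISA read-out, a known amount of purified IL-1-beta (4 pg) replaced cell supernatant. Detection used anti-IL-1-beta acceptor beads, biotinylated antibody and streptavidin donor beads at room temperature.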

[14] = Cytotoxicity qHTS for assessment of Hepg2 cells membrane integrity screened against the NCATS CANVASS Library (AID 1347387); settings: HepG2 LDH release (CytoTox-ONE) fluorescence, 5 h; series mostly up to 46.1 µM
Outline: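 Fluorescence proportional to lysed-cell number, from LDH leaking out of HepG2 cells exposed 5 hr at 37C to 0.59 nM - 46 uM compound (11-point qHTS), is measured after 10 min with CytoTox-ONE.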

[15] = qHTS assay for small molecule disruptors of mitochondrial membrane potential screened against the NCATS CANVASS Library (AID 1347389); settings: HepG2 mitochondrial membrane potential, m-MPI red/green ratio, 1.5 h; series mostly up to 46.1 µM; also: nearly all actives have a fitted effect of over 60% in size; also: potency is read from the fitted curve at half-maximal effect
Outline: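 Compounds tested in 11-point qHTS series on HepG2 cells for 1 hr; membrane-potential dye added for 30 min at 37C. Lower red-to-green ratio indicates loss of potential.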

[16] = Secretion counterscreen for inhibitors of the SERCaMP assay screened against the NCATS CANVASS Library (AID 1347390); settings: SH-SY5Y constitutive GLuc secretion, luminescence, 20 h; series mostly up to 76.6 µM;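 also: light from luciferase secreted into medium read as a measure of general secretion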; also: potency is read from the fitted curve at half-maximal effect; as to activity change, negative = inhibition: % is scaled to controls: 0 for no effect and ±100 for the full control effect
Outline: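 Counterscreen for secretory-pathway interference: after 4 h attachment, SH-SY5Y-GLuc cells were exposed 20 hours to compounds (final 0.001 - 77 uM), then coelenterazine added and GLuc luminescence recorded; Brefeldin A served as control.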

[17] = qHTS for activators of dead-cell proteases activity screened against the NCATS CANVASS Library (AID 1347392); settings: HepG2 cytotoxicity, dead-cell protease luminescence, 5 h; series mostly up to 46.1 µM;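 also: luminescence from protease leaking out of membrane-damaged cells cleaving impermeant substrate; 0% is about no effect; rising signal means more cytotoxicity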
Outline: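 Compounds are pin-transferred onto attached HepG2 cells, giving 11 final concentrations. After 5 h at 37C, AAF-aminoluciferin reagent is added and luminescence is recorded at room temperature.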

[18] = Vero-766 cells viability qHTS against the NCATS CANVASS Library: Counterscreen for Zika virus inhibition assay (AID 1347394); settings: Vero 766 viability, CellTiter-Glo luminescence, 72 h; series mostly up to 46.1 µM; also: nearly all actives have a fitted effect of over 60% in size; also: potency is read from the fitted curve at half-maximal effect
Outline: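 CellTiter Glo luminescence measured cytotoxicity after 72 h at 37C in uninfected Vero 766 cells, plated at 1000 cells/well. Compounds were applied in an 11-point series. Wells without cells defined 100% inhibition.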

[19] = Viability qHTS for inhibitors of the SERCaMP assay screened against the NCATS CANVASS Library (AID 1347400); settings: SH-SY5Y SERCaMP cells viability, CellTiter-Glo, 48 h; series mostly up to 92.2 µM; also: nearly all actives have a fitted effect of over 70% in size; also: potency is read from the fitted curve at half-maximal effect
Outline: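 Cytotoxicity counter-screen: ATP content (CellTiter-Glo luminescence) of SH-SY5Y-GLuc SERCaMP MJH297 cells after 48 h at 37C with compounds in an 11-point qHTS series.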

[20] = Redox Reaction Profiling qHTS: Assay Interference Panel against the NCATS CANVASS Library (AID 1347401); settings: resazurin-DTT redox cycling, fluorescence, 15 min; series mostly up to 57.1 µM; also: potency is read from the fitted curve at half-maximal effect
Outline: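 Cell-free redox surrogate: 5 uM resazurin + 200 uM DTT, 50 mM HEPES pH 7.3/50 mM NaCl; cpds pinned, 11-pt qHTS; Ex525/Em598 read t0 and t=15 min, dark.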

Chain of Nuclear receptor subfamily 1 group I member 3 (Homo sapiens) (Q14994 whole entry, looked up): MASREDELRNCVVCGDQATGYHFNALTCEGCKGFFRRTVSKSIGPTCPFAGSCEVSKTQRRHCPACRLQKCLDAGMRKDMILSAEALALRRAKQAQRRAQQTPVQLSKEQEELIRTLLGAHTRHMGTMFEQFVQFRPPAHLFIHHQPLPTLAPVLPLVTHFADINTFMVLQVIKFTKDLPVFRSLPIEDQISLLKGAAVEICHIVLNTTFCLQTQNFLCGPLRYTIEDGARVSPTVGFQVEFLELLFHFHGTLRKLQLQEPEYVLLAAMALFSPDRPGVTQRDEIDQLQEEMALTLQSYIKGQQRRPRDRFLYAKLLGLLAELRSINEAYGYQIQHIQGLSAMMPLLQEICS

C[C@H](N)Cc1cnc[nH]1
inactive: activity change, negative = inhibition ([1]; at 38 µM (top of the series)) 4.34%

O=C1NCN(c2ccccc2)C12CCN(C[C@H]1COc3ccccc3O1)CC2
inactive: activity change, negative = inhibition ([1]; at 38 µM (top of the series)) 1.71%

CN1[C@@H]2CC[C@H]1CC(O[C@@H](c1ccccc1)c1ccc(Cl)cc1)C2 (some centres not stated)
active: activity change, negative = inhibition ([1]; at 38 µM (top of the series)) -69.3%

COc1ccc(-n2nc(C(F)(F)F)cc2-c2ccc(Cl)cc2)cc1
active: activity change, negative = inhibition ([1]; at 38 µM (top of the series)) -91.5%

CN1CCN(C(=O)OC2c3nccnc3C(=O)N2c2ccc(Cl)cn2)CC1 (configuration not stated)
inactive: activity change, negative = inhibition ([1]; at 17.2 µM (top of the series)) 3%

CCOC(=O)c1cc2c(cn1)[nH]c1ccccc12
inactive: activity change, negative = inhibition ([1]; at 17.2 µM (top of the series)) 26.1%

N[C@H](C(=O)O)c1cc(=O)[nH]o1
inactive: activity change, negative = inhibition ([1]; at 38 µM (top of the series)) 2.26%

O=C1CC[C@@]2(O)[C@H]3Cc4ccc(O)c5c4[C@@]2(CCN3CC2CC2)[C@@H]1O5
inactive: activity change, negative = inhibition ([1]; at 38 µM (top of the series)) 8.31%

CN1C[C@H](CNC(=O)OCc2ccccc2)C[C@H]2c3cccc4c3c(cn4C)C[C@@H]21
inactive: activity change, negative = inhibition ([1]; at 17.2 µM (top of the series)) -3.47%

C=CCN1CC[C@]23c4c5ccc(O)c4O[C@@H]2C(=O)CC[C@]3(O)[C@H]1C5
inactive: activity change, negative = inhibition ([1]; at 17.2 µM (top of the series)) -9.64%

Oc1ccc2c3c1O[C@H]1c4oc5ccccc5c4C[C@]4(O)[C@H](C2)N(CC2CC2)CC[C@@]314
inactive: activity change, negative = inhibition ([1]; at 38 µM (top of the series)) -24.9%

Oc1ccc2c3c1O[C@H]1c4[nH]c5ccccc5c4C[C@]4(O)[C@H](C2)N(CC2CC2)CC[C@@]314
inactive: activity change, negative = inhibition ([1]; at 38 µM (top of the series)) 3.02%

O=C(O)c1ccccc1-c1c2cc(Br)c(=O)cc-2oc2[c]([Hg])c(O)c(Br)cc12
inactive: activity change, negative = inhibition ([1]; at 17.2 µM (top of the series)) -24.9%

CC(=O)N[C@H]1CCN2CCC[C@H]12
active: Potency [20] 63.2 µM
inactive: Potency [2] | Potency [3] | Potency [4] | Potency [5] | Potency [6] | outcome [7] | Potency [8] | Potency [9] | Potency [10] | outcome [11] | Potency [12] | outcome [13] | outcome [14] | Potency [15] | Potency [16] | Potency [17] | Potency [18] | Potency [19]

CNCCc1ccc(O)cc1
inactive: Potency [2] | Potency [3] | Potency [4] | Potency [5] | Potency [6] | outcome [7] | Potency [8] | Potency [9] | Potency [10] | outcome [11] | Potency [12] | outcome [13] | outcome [14] | Potency [15] | Potency [16] | Potency [17] | Potency [18] | Potency [19] | Potency [20]

CO[C@@H](/C=C/CC/C=C/C(=O)O)[C@@H](O)[C@H](C)[C@@H](O)/C(C)=C/[C@H](C)C(=O)CCCC1CC(=O)NC(=O)C1
inactive: Potency [2] | Potency [3] | Potency [4] | Potency [5] | Potency [6] | outcome [7] | Potency [8] | Potency [9] | Potency [10] | outcome [11] | Potency [12] | outcome [13] | outcome [14] | Potency [15] | Potency [16] | Potency [17] | Potency [18] | Potency [19] | Potency [20]

CO[C@@H](/C=C/CC/C=C/C(=O)O)[C@@H](O)[C@H](C)/C=C(\C)[C@@H](O)[C@H](C)C(=O)CCCC1CC(=O)NC(=O)C1
inactive: Potency [2] | Potency [3] | Potency [4] | Potency [5] | Potency [6] | outcome [7] | Potency [8] | Potency [9] | Potency [10] | outcome [11] | Potency [12] | outcome [13] | outcome [14] | Potency [15] | Potency [16] | Potency [17] | Potency [18] | Potency [19] | Potency [20]

O=C(c1ccccc1O)c1[nH]c(Cl)c(Cl)c1-n1c(C(=O)c2ccccc2O)cc(Cl)c1Cl
inactive: Potency [6] | outcome [7] | outcome [11] | Potency [12] | outcome [13] | outcome [14] | Potency [17] | Potency [20]
active: Potency [2] 3.75 µM | Potency [3] 749 nM | Potency [4] 6.68 µM | Potency [5] 3.72 µM | Potency [8] 2.35 µM | Potency [10] 3.71 µM | Potency [15] 93.3 nM | Potency [16] 19.3 µM | Potency [18] 1.32 µM | Potency [19] 19.1 µM
